Measured values as given in PubChem BioAssay.
Active and inactive are the calls of the source.

Columns and labels:
[1] = system: Wnt5a (protein binding on small-molecule microarray); assay: small molecules binding Wnt5a protein – biophysical, small-molecule microarray, 635/667 nm fluorescence, primary screen (AID 1142); conditions: 635 nm fluorescence, higher = more signal;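 further: fluorescence read at 667 nm with signal to noise per printed feature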
[2] = ATP-based viability of Huh7 replicon cells – cell-based, CellTiter-Glo luminescence, basal, 48 h, cytotoxicity control for HCV replication inhibitor project, primary screen (AID 1143); conditions: higher = more signal, called active from +8 up or from −8 down;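 further: Huh7 hepatoma cells carrying a hepatitis C replication reporter with no stimulus; test concentration not given here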
[3] = basal CRE-LacZ reporter activity in PC12 – cell-based, unstimulated, primary screen (AID 1145); conditions: no forskolin, luminescence, 4.5 h, higher = more signal, called active from +8 up or from −8 down
[4] = forskolin-driven CRE-LacZ activity in PC12 – cell-based, CRE-LacZ reporter, forskolin-stimulated, primary screen (AID 1146); conditions: luminescence, 4.5 h, higher = more signal, called active from +8 up or from −8 down;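 further: PC12 cells with 6xCRE LacZ reporter stimulated by forskolin 10 µM; beta-galactosidase reporter signal reflecting CREB driven transcription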
[5] = target: Streptavidin (Streptomyces avidinii) (UniProt P22629); assay: compounds binding control protein streptavidin – biophysical, small-molecule microarray, 635/667 nm fluorescence, artefact control for SMM compound annotation, primary screen (AID 1147); conditions: higher = more signal;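 further: signal reflects streptavidin binding to arrayed compounds as a control protein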
Sequence of Streptavidin (Streptomyces avidinii) (P22629 whole entry, looked up): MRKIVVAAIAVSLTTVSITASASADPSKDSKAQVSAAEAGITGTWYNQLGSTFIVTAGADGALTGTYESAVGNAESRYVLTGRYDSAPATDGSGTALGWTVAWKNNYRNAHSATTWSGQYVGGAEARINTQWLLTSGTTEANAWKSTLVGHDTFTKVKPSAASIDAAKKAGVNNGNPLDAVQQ

[6] = probe aInhba binding on compound microarray – biochemical, small-molecule microarray, 635/667 nm fluorescence, primary screen (AID 1148); conditions: higher = more signal;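 further: score merges 667nm spot fluorescence with signal-to-noise for antibody binding to printed compounds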
Torsin-1A (Homo sapiens) [7] = target: Torsin-1A (Homo sapiens) (UniProt O14656); assay: TOR1A wild-type binding on microarray – cell lysate, small-molecule microarray, lysate, 635/667 nm, primary screen (AID 1149); conditions: COS7 hTOR1A-WT lysate, 635 nm fluorescence, higher = more signal
Sequence of Torsin-1A (Homo sapiens) (O14656 whole entry, looked up): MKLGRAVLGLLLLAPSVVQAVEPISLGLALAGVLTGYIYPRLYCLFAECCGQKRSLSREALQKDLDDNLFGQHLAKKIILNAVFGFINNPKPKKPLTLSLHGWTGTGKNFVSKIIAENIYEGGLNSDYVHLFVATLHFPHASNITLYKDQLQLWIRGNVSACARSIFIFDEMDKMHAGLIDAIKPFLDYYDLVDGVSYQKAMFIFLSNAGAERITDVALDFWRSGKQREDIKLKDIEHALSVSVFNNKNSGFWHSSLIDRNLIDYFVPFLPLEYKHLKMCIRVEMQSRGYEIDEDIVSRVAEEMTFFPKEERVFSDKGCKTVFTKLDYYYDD

Torsin-1A (Homo sapiens) [8] = target: Torsin-1A (Homo sapiens) (UniProt O14656); assay: torsin A mutant lysate binding on microarrays – cell lysate, small-molecule microarray, COS7 lysate, 635/667 nm fluorescence, primary screen (AID 1150); conditions: COS7 hTOR1A mutant lysate, 635 nm fluorescence, higher = more signal;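 further: score pools 667 nm emission and signal to noise measuring lysate protein binding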
[9] = system: Sonic hedgehog protein (Shh); assay: Sonic hedgehog microarray binding compounds – biochemical, small-molecule microarray, 635/667 nm fluorescence, primary screen (AID 1151); conditions: 635 nm fluorescence, higher = more signal;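 further: Shh protein binding to compounds spotted on small-molecule microarray slides; score combines spot fluorescence intensity with signal-to-noise across triplicate slides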
[10] = optical density shifts of acrAB sulA E. coli – strain DRC41, OD650, 48 h, E. coli filamentation inducer project, primary screen (AID 1152); conditions: higher = more signal, called active from +8 up or from −8 down;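 further: E. coli MC1000 strain DRC41 lacking acrAB efflux pump and sulA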
[11] = probe aLefty1 binding on compound microarray – biochemical, small-molecule microarray, 635/667 nm fluorescence, primary screen (AID 1153); conditions: higher = more signal;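 further: score merges spot fluorescence with signal-to-noise ratio from the scanned slide images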
[12] = plasmodial surface anion channel blockers, osmotic lysis – cell-based, P. falciparum Indochina, OD700, 1 h, primary screen (AID 1154); conditions: P. falciparum Indochina infected RBC osmotic lysis, higher = more signal, called active from +8 up or from −8 down
[13] = plasmodial surface anion channel blockers, osmotic lysis – cell-based, P. falciparum Indochina, OD700, 2 h, primary screen (AID 1155);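 further: lysis reports solute entry through the parasite surface anion channel PSAC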; conditions: P. falciparum Indochina infected erythrocytes, higher = more signal, called active from +8 up or from −8 down
[14] = changes in parasitized red cell lysis, either direction – P. falciparum Indochina, OD700, 3 h, PSAC antagonist project, primary screen (AID 1156); conditions: P. falciparum-infected erythrocytes, osmotic lysis, higher = more signal, called active from +8 up or from −8 down
[15] = plasmodial surface anion channel blockers, osmotic lysis – cell-based, P. falciparum Indochina, OD700, 18 h, primary screen (AID 1157); conditions: P. falciparum Indochina infected erythrocytes, osmotic lysis OD700, 18 h; higher = more signal, called active from +8 up or from −8 down
[16] = S6 kinase pathway phospho-S6 level changes – cell-based, A549, cytoblot, luminescence, serum-stimulated, primary screen (AID 1158); conditions: 5 h, higher = more signal;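 further: serum-stimulated A549 lung adenocarcinoma cells; signal is phosphorylated S6 detected by cytoblot immunostaining with HRP secondary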
[17] = target: NADPH oxidase 2 (Homo sapiens) (UniProt P04839); assay: compounds shifting NOX2 Amplex Red fluorescence – cell-based, HEK293-NOX2, PMA-stimulated, NOX inhibitor project, primary screen (AID 1159); conditions: 45 min, higher = more signal, called active from +8 up or from −8 down; further: test concentration not given here
Sequence of NADPH oxidase 2 (Homo sapiens) (P04839 whole entry, looked up): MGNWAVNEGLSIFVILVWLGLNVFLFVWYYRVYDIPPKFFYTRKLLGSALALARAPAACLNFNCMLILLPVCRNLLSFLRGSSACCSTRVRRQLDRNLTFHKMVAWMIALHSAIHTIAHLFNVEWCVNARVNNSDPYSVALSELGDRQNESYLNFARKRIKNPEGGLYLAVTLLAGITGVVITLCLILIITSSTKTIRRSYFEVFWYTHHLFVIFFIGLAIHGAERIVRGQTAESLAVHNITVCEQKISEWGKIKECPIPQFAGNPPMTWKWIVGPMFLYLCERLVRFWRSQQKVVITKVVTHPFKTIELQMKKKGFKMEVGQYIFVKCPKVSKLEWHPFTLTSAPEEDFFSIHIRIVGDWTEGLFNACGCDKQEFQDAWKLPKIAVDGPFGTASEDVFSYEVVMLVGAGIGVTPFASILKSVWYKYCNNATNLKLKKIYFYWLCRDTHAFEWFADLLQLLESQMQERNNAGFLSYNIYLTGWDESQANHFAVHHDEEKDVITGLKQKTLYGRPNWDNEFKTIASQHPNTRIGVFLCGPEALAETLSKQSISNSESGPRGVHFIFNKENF

[18] = target: NADPH oxidase 4 (Homo sapiens) (UniProt Q9NPH5); assay: compounds shifting NOX4 Amplex Red fluorescence – cell-based, HEK293-NOX4, tetracycline-induced, NOX inhibitor project, primary screen (AID 1160); conditions: HEK293-NOX4, Amplex Red H2O2 fluorescence, 45 min; higher = more signal, called active from +8 up or from −8 down
Sequence of NADPH oxidase 4 (Homo sapiens) (Q9NPH5 whole entry, looked up): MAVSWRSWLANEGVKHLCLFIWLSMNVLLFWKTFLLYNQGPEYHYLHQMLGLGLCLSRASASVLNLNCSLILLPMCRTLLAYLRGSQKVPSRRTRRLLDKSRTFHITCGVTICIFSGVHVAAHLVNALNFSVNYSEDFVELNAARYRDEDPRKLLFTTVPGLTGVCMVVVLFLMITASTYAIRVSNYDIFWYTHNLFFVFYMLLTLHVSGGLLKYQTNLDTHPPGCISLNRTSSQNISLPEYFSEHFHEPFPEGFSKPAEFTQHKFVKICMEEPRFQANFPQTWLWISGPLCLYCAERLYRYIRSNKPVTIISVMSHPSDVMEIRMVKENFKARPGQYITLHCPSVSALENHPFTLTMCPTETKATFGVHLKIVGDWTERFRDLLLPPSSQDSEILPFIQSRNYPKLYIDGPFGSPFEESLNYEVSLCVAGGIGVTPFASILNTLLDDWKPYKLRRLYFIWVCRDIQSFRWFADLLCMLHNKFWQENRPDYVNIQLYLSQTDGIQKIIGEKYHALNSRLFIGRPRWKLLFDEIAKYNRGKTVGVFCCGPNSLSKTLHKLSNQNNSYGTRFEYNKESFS

[19] = target: NADPH oxidase 5 (Homo sapiens) (UniProt Q96PH1); assay: compounds shifting NOX5 Amplex Red fluorescence – cell-based, HEK293-NOX5, NOX inhibitor project, primary screen (AID 1161); conditions: HEK293-NOX5, ionomycin, 45 min, higher = more signal
Sequence of NADPH oxidase 5 (Homo sapiens) (Q96PH1 whole entry, looked up): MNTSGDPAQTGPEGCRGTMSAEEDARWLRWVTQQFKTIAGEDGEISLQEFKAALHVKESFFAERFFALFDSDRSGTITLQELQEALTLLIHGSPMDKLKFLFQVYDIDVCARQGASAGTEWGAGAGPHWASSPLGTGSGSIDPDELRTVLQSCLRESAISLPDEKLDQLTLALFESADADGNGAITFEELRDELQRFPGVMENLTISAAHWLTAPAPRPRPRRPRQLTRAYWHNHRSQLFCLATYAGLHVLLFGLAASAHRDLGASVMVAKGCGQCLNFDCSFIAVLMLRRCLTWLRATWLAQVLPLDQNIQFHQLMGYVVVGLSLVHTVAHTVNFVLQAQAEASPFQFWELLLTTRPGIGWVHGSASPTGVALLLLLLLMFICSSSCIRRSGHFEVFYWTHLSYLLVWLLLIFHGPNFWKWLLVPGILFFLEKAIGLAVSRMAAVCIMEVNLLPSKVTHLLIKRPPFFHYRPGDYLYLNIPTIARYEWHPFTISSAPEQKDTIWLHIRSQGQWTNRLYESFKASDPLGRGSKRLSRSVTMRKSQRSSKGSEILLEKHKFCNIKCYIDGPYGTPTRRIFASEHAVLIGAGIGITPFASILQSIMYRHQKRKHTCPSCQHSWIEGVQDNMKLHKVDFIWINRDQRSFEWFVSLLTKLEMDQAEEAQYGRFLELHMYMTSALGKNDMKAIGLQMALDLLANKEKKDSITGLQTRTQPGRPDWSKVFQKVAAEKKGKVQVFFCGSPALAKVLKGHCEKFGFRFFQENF

[20] = compound effects on lung adenocarcinoma cell viability – A549, calcein-AM fluorescence, 48 h, basal, profiling panel (AID 1162); conditions: higher = more signal; further: test concentration not given here

Compound	composite z-score [1]	z-score [2]	z-score [3]	z-score [4]	composite z-score [5]	composite z-score [6]	composite z-score (Torsin-1A (Homo sapiens) [7])	composite z-score (Torsin-1A (Homo sapiens) [8])	composite z-score [9]	z-score [10]	composite z-score [11]	z-score [12]	z-score [13]	z-score [14]	z-score [15]	z-score [16]	z-score [17]	z-score [18]	z-score [19]	z-score [20]
CCCC[C@@H](O)C1=C(C)C[C@H]2C(=O)N(C)C(=O)[C@H]2[C@H]1CO	-0.0163	-1.36 (inactive)	0.0423 (inactive)	-2.14 (inactive)	-0.242	-0.0736	0.0651	-0.0216	1.18	3.62 (inactive)	-0.239	3.54 (inactive)	-0.526 (inactive)	-0.224 (inactive)	-1.56 (inactive)	0.8	-1.32 (inactive)	0.914 (inactive)	0.794	2.36
CC(C)(C)OC(=O)CC[C@@]1(C(=O)NCc2ccccc2)N=C(c2ccc(OCCCO)cc2)O[C@@H]1c1ccccc1CN=[N+]=[N-]	1.14	-5.23 (inactive)	1.46 (inactive)	-1.42 (inactive)	1.17	0.156	0.807	0.312	0.285	2.4 (inactive)	-0.14	26.3 (active)	16.7 (active)	-0.187 (inactive)	0.712 (inactive)	2.07	-0.046 (inactive)	-0.0643 (inactive)	-1.35	1.09
COCCCNC(=O)[C@@]1(CCS(=O)(=O)c2ccccc2)N=C(c2ccc(OCCCO)cc2)O[C@H]1c1ccccc1CN=[N+]=[N-]	0.671	-5.36 (inactive)	2.57 (inactive)	-1.7 (inactive)	1.41	0.358	-0.183	0.186	0.744	2.33 (inactive)	1.03	23.5 (active)	4.65 (inactive)	2.25 (inactive)	0.425 (inactive)	3.83	0.439 (inactive)	-0.383 (inactive)	-0.497	1
C=CC[C@]1(C(=O)N2CCCCC2)COC(c2ccc(OCCCO)cc2)=N1	0.0945	-4.06 (inactive)	1.08 (inactive)	-1.78 (inactive)	-0.712	-0.128	-0.273	-0.204	0.0166	0.924 (inactive)	0.0391	24.9 (active)	12 (active)	4.37 (inactive)	0.866 (inactive)	0.826	-3.2 (inactive)	-0.256 (inactive)	-3.57	-1.48
CC(CO)N1C(=O)[C@@H]2C3C(=O)OCCC/C=C\[C@H]3OC23C=CCN(Cc2ccccc2)C(=O)[C@@H]13 (stereo not given in full)	-0.146	-0.182 (inactive)	-0.753 (inactive)	-0.954 (inactive)	-1.03	-0.31	-0.462	-0.276	0.194	2.52 (inactive)	-0.24	0.38 (inactive)	-0.999 (inactive)	-0.513 (inactive)	-0.899 (inactive)	0.467	0.456 (inactive)	-0.322 (inactive)	1.36	1.59
